Assay outcomes: PubChem, University of Kansas High Throughput Screening Laboratory
Pf apPOL inh: Pf-apPOL DNA polymerase inhibition. inhibition, % at 10 µM. Recombinant Pf-apPOL, molecular beacon fluorescence, 1.5 h. hit rate 0.25% among 210,000
mHTT CaM bind: mHTT-calmodulin interaction abrogation; AlphaScreen His-mHTT/GST-CaM binding, luminescence; inhibition, % at 15 µM; hit rate 3.6% among 190,000; P42858; AID 1671202
Large screens that a line does not name were inactive. Shown is part of a subset that was picked to be rich in hits. No stated cut-off is given here; in the data, active means inhibition above about 50%; inactive means the rest.

Fc1ccc(CN2CCCCCC2)cc1	none
O=C(NCC(=O)N1CCCc2ccccc21)c1cccc(F)c1	none
Cc1ccc2[nH]cc(CCN3CC(C(=O)Nc4ccccc4Cl)CC3=O)c2c1 (centres undefined)	none
FC(F)(F)Oc1ccc(SCc2c(Cl)cccc2Cl)cc1	none (no result: mHTT CaM bind)
CCOC(=O)c1c(-c2ccccc2)oc2c1cc(OC(=O)c1cc(OC)c(OC)c(OC)c1)c1ccccc12	Pf apPOL inh 58.2
CC(C)(C)c1ccc(C(=O)N2N=C(c3ccc([N+](=O)[O-])cc3)CC2(O)C(F)(F)F)cc1 (centres undefined)	none
O=S(=O)(Nc1ccc(F)cc1)c1cccn2cnnc12	Pf apPOL inh 61.6
CC(=O)Nc1nc2n(n1)C(c1ccccc1)C=C(c1ccccc1)N2 (centres undefined)	none
COc1ccc(Nc2ncc3c(n2)CCN(Cc2ccc(N(C)C)cc2)C3)c(OC)c1	none
O=C(C1CC1)N1CCc2cc(Br)cc(S(=O)(=O)Nc3cccc([N+](=O)[O-])c3)c21	none
COc1ccc(NC(=O)C2CCN(c3ccc(C(C)C)cc3)C2=O)cc1 (centres undefined)	none
COc1ccc(OC)c(N2CCN(C(=O)C(C)C)C(C)C2=O)c1 (centres undefined)	none
CS(=O)(=O)N(CC(=O)Nc1ccccc1C(=O)N1CCCC1)c1cccc(Cl)c1Cl	none
FC(F)(F)c1ccc(-c2nc(-c3ccc(Cl)cc3)cs2)nc1	none (no result: mHTT CaM bind)
O=C(c1ccco1)N1CCCC(c2ccnc(Nc3ccccc3F)n2)C1 (centres undefined)	mHTT CaM bind 56.3
O=C1CCCC(=O)N1c1ccc(N2CCCC(CO)C2)c([N+](=O)[O-])c1 (centres undefined)	none
Cc1cccc(C(=O)NCc2ccc3c(c2)nnn3C)c1	none
COc1ccc(-c2cc(C(=O)Nc3cc(C)on3)c3ccccc3n2)cc1OC	none
Cc1ncn(CC(=O)Nc2ccc(F)cc2F)c(=O)c1C	none
COc1cc(O)c(C(CC(=O)N2CCCC2)c2ccc(N(C)C)cc2)c(OC)c1 (centres undefined)	none
COc1ccc(OC)c(Nc2nc(Cl)nc(Nc3cc(OC)ccc3OC)n2)c1	mHTT CaM bind 53
Cc1ccc(NC(NC(=O)Nc2ccccc2)C(Cl)(Cl)Cl)cc1 (centres undefined)	mHTT CaM bind 85
COc1ccc(C2/C=C\CN(C(=O)Oc3ccc(C(F)(F)F)cc3)CC(=O)N2Cc2ccc(F)cc2)cc1 (centres undefined)	mHTT CaM bind 79.4
Cc1ccc(Nc2nc(-c3ccc(F)cc3)cs2)cc1Cl	mHTT CaM bind 63.5
Cc1nc(C)n(CC(O)COc2ccc(-c3ccccc3)cc2)n1 (centres undefined)	none
COc1ccc([N+](=O)[O-])cc1C=Nc1cccc(C(=O)O)c1	none
Clc1ccc(OCc2nc(-c3cccc(-c4ccn[nH]4)c3)no2)cc1	none
COc1ccc(Nc2nc(-c3ccccn3)cs2)cc1	mHTT CaM bind 99
Cc1nc(-c2ccncc2)nc2c1CCC(=O)N2Cc1cccs1	none
Cc1csc(=Nc2ccccc2)n1CC(O)c1ccc([N+](=O)[O-])cc1 (centres undefined)	mHTT CaM bind 83
c1nc(N2CCNCC2)c2sc3nc(N4CCOCC4)c4c(c3c2n1)CCCC4	none
CCOc1nc(NCCN2CCOCC2)nc(Nc2ccc(I)cc2)n1	mHTT CaM bind 57
O=C(Cc1ccc(F)cc1)Nc1nnc(-c2ccc3c(c2)CCCC3)o1	none
NS(=O)(=O)c1ccc(NC(=O)C2CCCN(c3cc(-n4cccn4)ncn3)C2)cc1 (centres undefined)	none
O=C(Cc1ccc([N+](=O)[O-])cc1)Nc1ccc2c(c1)OCO2	none
CC1(C)CC(=O)C2=C(C1)N=C1c3ccccc3C(=O)C1C2c1ccc(O)c(O)c1 (centres undefined)	none
O=C(On1c(-c2ccccc2)nc2ccccc2c1=O)c1ccco1	mHTT CaM bind 100
Cc1ccc2nc3c(cc(C(=O)NCc4ccccc4)c(=N)n3Cc3ccco3)c(=O)n2c1	none
O=C(NN1C(=O)c2ccc([N+](=O)[O-])cc2C1=O)c1cccnc1	none
COc1cc2c(cc1[N+](=O)[O-])OCO2	none (no result: Pf apPOL inh)
CSc1ccc(N2CC(c3nnc(NC(=O)c4ccco4)o3)CC2=O)cc1 (centres undefined)	mHTT CaM bind 65.0
Fc1ccccc1Nc1ncnc2c1cnn2-c1ccc(Cl)cc1	none
Cc1cc2c(cc(C(=O)N3CCN(C)CC3)n2Cc2cccc(F)c2)s1	mHTT CaM bind 56
CCOc1ccc(S(=O)(=O)NC(=O)c2ccccc2)cc1	none
O[C@@H]1CN(CC2CCCCC2)[C@@H](c2ccccc2)C[C@H]1n1cc(C2CC2)nn1	none
COc1ccc(N2CCN(C(=O)c3nc(-c4cccc(F)c4)n4c3CCCCC4)CC2)cc1	none
Cc1cc(=O)[nH]c(-n2nc(C3CC3)cc2NC(=O)C2(c3ccc(Cl)cc3)CCCC2)n1	mHTT CaM bind 57.2
Cc1ccc(NC(=O)C2CC(=O)N(CCc3c[nH]c4ccc(Cl)cc34)C2)cc1 (centres undefined)	mHTT CaM bind 61.9
COc1ccccc1N1CCN(Cc2cc(OC)c(O)c([N+](=O)[O-])c2)CC1	none
COc1ccc(C=C2Oc3c(ccc4c3CN(CCN3CCOCC3)CO4)C2=O)cc1OC	mHTT CaM bind 62
O=C(CSc1nccn1-c1cccc(Cl)c1)Nc1ccccc1F	none
O=C1/C(=C/c2cc([N+](=O)[O-])cc(Br)c2O)Sc2ccccc21	mHTT CaM bind 89
